Compound activity deposited in PubChem by Broad Institute.
An excerpt weighted towards active compounds, which were near 3.7% of everything screened.
AF4-AF9 inh: blocks AF4 peptide binding to human AF9; P42568; 350,000 compounds, 0.47% hits; inhibition, % at 10 µM; AlphaScreen, biotin-AF4 peptide binding to FLAG-AF9;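 active = every replicate reaching a set inhibition limit, whatever the replicate mean, cut at about 25% in these data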
Target sequence (P42568 whole entry, looked up): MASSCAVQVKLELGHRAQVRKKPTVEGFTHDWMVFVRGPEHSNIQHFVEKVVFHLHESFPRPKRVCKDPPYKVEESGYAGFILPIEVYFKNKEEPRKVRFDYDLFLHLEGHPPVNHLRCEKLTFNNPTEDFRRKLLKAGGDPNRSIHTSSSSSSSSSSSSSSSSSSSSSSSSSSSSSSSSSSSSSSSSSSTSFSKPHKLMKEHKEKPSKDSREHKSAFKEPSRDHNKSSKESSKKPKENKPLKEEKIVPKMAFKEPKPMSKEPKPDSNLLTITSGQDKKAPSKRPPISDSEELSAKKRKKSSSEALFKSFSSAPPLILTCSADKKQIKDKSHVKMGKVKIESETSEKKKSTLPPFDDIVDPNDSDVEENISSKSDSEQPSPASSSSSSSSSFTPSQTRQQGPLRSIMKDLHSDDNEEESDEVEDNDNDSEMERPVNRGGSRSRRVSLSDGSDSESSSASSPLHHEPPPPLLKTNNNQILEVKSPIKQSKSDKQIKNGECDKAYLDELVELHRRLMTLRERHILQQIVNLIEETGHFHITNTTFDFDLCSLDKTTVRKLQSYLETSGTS
Ecoli rRNA inh: inhibits bacterial ribosomal RNA function over humanized ribosomes; 350,000 compounds, 1.6% hits; E. coli WT GFP vs humanized-ribosome RFP mutants, fluorescence, 24 h; active compounds read low; DMSO median 0, no signal -100; GFP signal change (wild-type ribosome), % (test concentration not listed);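 active = significant combined selectivity score with lowered wild-type GFP, culture density cut under 30%, mutant RFP and density less affected; inactive = any of these conditions unmet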
esBAF inh: blocks esBAF chromatin remodeling in mouse ES cells | Bmi1-luciferase knock-in reporter, 24 h; 100% = twice the neutral-well signal | reporter increase, % at 12.5 µM | 350,000 compounds, 2% hits; in the data active = activation above about 40%;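 also: a rise in the Bmi1 reporter signal indicates esBAF inhibition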
Wnt act: activators of Wnt/beta-catenin signaling. Wnt/beta-catenin reporter cell assay, activator, plate reader. AID 743398. activation, % at 9.35 µM. 300,000 compounds, 1.2% hits; in the data active = activation above about 30%, passing the limit was not always enough
MITF TRPM1 HTS: activators of MITF-driven TRPM1 promoter activity in SK-MEL-5 cells; SK-MEL-5 TRPM1-promoter luciferase, 24 h; % of positive control, neutral wells = 0; activation, % at 12.5 µM; 300,000 compounds, 0.75% hits; AID 588334;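 active = mean activation of at least 80% with every replicate also reaching 80%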
Numbers stand for hits; 0 = inactive; ? = inconclusive; - = no result given.

SMILES	AF4-AF9 inh	Ecoli rRNA inh	esBAF inh	Wnt act	MITF TRPM1 HTS
COc1ccc(-n2c(CN3CCC(C(N)=O)CC3)nc3ccc([N+](=O)[O-])cc3c2=O)c(OC)c1	0	0	0	0	0
CC(=O)c1ccc(OC(C)c2nc3ccccc3s2)cc1 (stereo not drawn)	0	0	53	0	0
O=C(Nc1ccc(N2CCCC2)c(Cl)c1)c1cccnc1	-	-	48.7	0	?
COc1cc(C(=O)NCC(c2ccc(F)cc2)N2CCOCC2)ccc1OCc1ccccc1Cl (stereo not drawn)	0	0	0	0	0
COc1cccc([C@@H]2CC=C(C(=O)O)[C@H](c3cccc(Cl)c3)N2S(=O)(=O)c2ccc(C)cc2)c1	0	-32	0	0	0
O=C(Nc1ccc(Cl)cn1)Nc1ccccc1F	-	-	0	39	-
CC(C)(C)S(=O)(=O)c1cnc(-c2ccc(Cl)cc2)nc1N	?	0	-	39.1	?
Cc1ccccc1OCC(=O)Nc1ccccc1-c1ccccc1	0	-38.1	-	0	0
COc1cc(CNc2ccc3[nH]c(=O)[nH]c3c2)ccc1OCc1ccccc1C	0	0	47	0	0
Cc1nn(Cc2ccccc2Cl)c(C)c1C(=O)N1CCN(c2ccccc2)CC1	-	-27	0	0	0
COc1ccc2cc(C3=CCCC3(C)C(=O)O)ccc2c1 (stereo not drawn)	0	0	0	0	0
CC(=O)c1c(C(C)=O)c(C)n(-c2nc(-c3ccc(C)c(C)c3)c(C)s2)c1C	-	-	0	0	0
COc1ccc(C2N(S(=O)(=O)c3ccc(C)cc3)CCN2S(=O)(=O)c2ccc(C)cc2)cc1	-	0	0	-	-
CC(C)(C)Nc1nc(N2CCCC2)nc(N2CCCC2)n1	-	-	0	-	0
Nc1ccn([C@@H]2O[C@H](CNCc3cccc4c3sc3ccccc34)[C@@H](O)[C@H]2O)c(=O)n1	0	-	0	0	-
O=C(CNC(=O)c1cccs1)OCc1ccc(Br)cc1	0	-26	-	0	0
CN=c1scc(C)n1/N=C/c1ccc(O)c(O)c1O	-	-	0	-	0
O=C(COc1ccc(Cl)cc1)Nc1nnc(-c2ccco2)o1	0	-35	-	0	0
COc1ccc(O)c(C(=O)c2cnn(C(=O)c3cccc(N(C)C)c3)c2)c1	0	0	-	0	0
Cn1c(SCc2c(F)cccc2Cl)nnc1-c1cccs1	-	-	65	-	-
FC(F)(F)c1ccc(NC(=S)NC2CCCCC2)cc1	0	-54	0	0	0
Cc1nn(-c2ccccn2)c2c1-c1nc(N)ncc1CC2	-	-	?	0	110
Cn1ccsc1=NC(=O)c1ccccc1OC(F)F	0	0	0	0	0
O=C(NCc1ccco1)c1cc(-c2ccco2)on1	0	0	0	0	0
CCc1nc2n(n1)C(O)c1cc([N+](=O)[O-])ccc1S2 (stereo not drawn)	-	0	-	42	-
SMILES	AF4-AF9 inh	Ecoli rRNA inh	esBAF inh	Wnt act	MITF TRPM1 HTS
O=C(Nc1ccc2c(c1)OCO2)c1ccc2nc[nH]c2c1	-	-	49	-	0
O=C(c1cccc(F)c1)N1C[C@H]2[C@@H](c3ccccc31)[C@H](CO)N2C(=O)C1CCCC1	0	0	0	-	-
O=C1CC(c2ccc(F)cc2)SC(N(c2ccccc2)c2ccccc2)=N1 (stereo not drawn)	-	-	-	0	0
CCOC(=O)[C@]12CCCC=C1N(Cc1ccc3c(c1)OCO3)C(=O)[C@H](CC(=O)N1CCSCC1)C2	0	0	-	0	-
CC(=O)c1cc(Cl)ccc1OCC(=O)Nc1cccc(S(=O)(=O)N2CCCC2)c1	0	0	0	0	0
NC(=O)c1cccc(-c2coc3c(C(=O)NCc4ccccc4)cccc23)c1	0	0	50.0	0	-
Cc1ccc(OCc2nc(C#N)c(N3CCCCC3)o2)cc1	0	-32.1	-	0	0
Cc1ccc2nc(SCC(=O)Nc3ccc(F)cc3F)[nH]c2c1	-	-	0	0	0
Cc1ccc2nc(-c3cccc(Cl)c3)c(Cc3ccsc3)n2c1	0	0	-	0	-
O=c1[nH]c(-c2ccncc2)nc2ccccc12	-	-	0	0	0
Cn1c(/C=C/c2ccccc2)nc2ccccc21	0	-24	-	0	0
Cc1cc(=O)oc2cc(NC(=O)c3ccccc3OC(F)F)ccc12	0	0	53	0	0
COCCNC(=O)c1cc2c(s1)-c1ccc(Cl)cc1SC2	0	0	0	43	0
O=C(COC(=O)c1ccc(N2CCCC2=O)cc1)c1ccccc1	0	0	45	0	-
O=C(CNC(=O)c1ccc(Cl)cc1)NNC(=O)c1ccc(Br)cc1	0	0	0	55.2	0
